# The whole screen tested about 46,000 compounds, of which about 60 (0.1%) were called active. Not shown: some 3% with an inconclusive outcome. The full list was thinned out, with actives kept by preference. A number with no mark means an inactive call. The call rests on the fitted dose curve; in most records, active means well fitted inhibition curve with a large enough effect; inconclusive means small, poorly fitted or top-dose-only effect; inactive means no such curve, though single readings can be large or run the other way.
# Experiment: Primary qHTS assay for Inhibitors of ovarian cancer metastasis using an organotypic tumor microenvironment (TME) model. Further: nearly all actives have a fitted effect of over 65% in size.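 On Potency: count of GFP cancer cells still attached after washing and fixation.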
# Details: SKOV3ip1-GFP adhesion/invasion on 3D omental model, fluorescence; series mostly up to 45.8 µM; activity change, negative = inhibition: at the top concentration
# Source text: PI: Ernst Lengyel MD., Ph.D. Department of Obstetrics and Gynecology, Section of Gynecologic Oncology University of Chicago Medicine, Chicago, Illinois. The tumor microenvironment (TME) is a key determinant of metastatic efficiency. We performed a quantitative high-throughput screen (qHTS) of diverse medicinal chemistry tractable scaffolds (44,420 compounds) and pharmacologically active small molecules (386 compounds) using a layered organotypic, robust assay representing the ovarian cancer metastatic TME. This 3D model contains primary human mesothelial cells, fibroblasts, and extracellular matrix, to which fluorescently labeled ovarian cancer cells are added. Initially, 100 compounds inhibiting ovarian cancer adhesion/invasion to the 3D model in a dose-dependent manner were identified. Of those, eight compounds were confirmed active in five high-grade serous ovarian cancer cell lines and were further validated in secondary in vitro and in vivo biological assays. […] Specifically, NCGC00117362 and PP-121 inhibited ovarian cancer adhesion, invasion, and proliferation, whereas milciclib inhibited ovarian cancer invasion and proliferation. […] To evaluate the clinical potential of NCGC00117362, structure - activity relationship studies were performed. […] The three compounds identified have promise as therapeutics for prevention and treatment of ovarian cancer metastasis.
# PROTOCOL TABLE (as described by Inglese J, Shamu CE and Guy RK. 2007) SEQUENCE No. (e.g., 1, 2, 3, etc.); […] (e.g., Cells, Incubation, Reagent, etc.); VALUE; DESCRIPTION. 1; Cells; 4 uL; primary human omental fibroblast, black, clear bottom, low base, 1536-well Aurora assay plate. 2; Incubation; 48 hr; 37C. 3; Cells; 3 uL; 1,200 SKOV3ip1-GFP cells. 4; Compounds; 23nL; acoustic dispenser. 5; Incubation; 2 hr; room temperature. 6; Incubation; 16 hr; 37C. 7; Wash; 5 uL; 1x PBS. 8; Fixing; 5 uL; 4% paraformaldehyde (PFA). 9; Incubation; 15 min; room temperature 10; Wash, 5 uL; 1x PBS. 11; Detection; Fluorescence, excitation filter 488 nm, emission filter 509 nm. NOTES (numbers refer to Sequence numbers above) 1. For the 1,536-well format, 40 primary human omental fibroblasts and 400 mesothelial cells were seeded with 0.02 µg fibronectin and 0.02 µg collagen type I in 4 µL of growth media (2.3 mm2; Supplementary Fig. S1A). 2. Assay plates were incubated for 48 hours at 37 C. 3. After incubation, 1,200 SKOV3ip1-GFP were seeded in 3 µL of serum-free media (growth media minus FBS) on top of primary human omental cells. 4. Compounds or controls were added to each well immediately after the addition of the cancer cells. Compounds were screened in four doses (0.36-46 µmol/L), and the plates contained the positive control (Tomatine) in eight doses (0.035-75 µmol/L) and DMSO (equal volume controls) 5 - 6. The plates were incubated at room temperature for 2 hours and then at 37 degrees C for 16 hours. 7 - 10. Following incubation, the media were aspirated and each well washed with PBS (5 µL) and then fixed with 4% paraformaldehyde (PFA; 5 µL). After 15 minutes, the PFA solution was aspirated, PBS (5 µL) was added. 11. The number of GFP-labeled cells analyzed using a fluorescent cytometer TTP LabTech Acumen eX3 using 488 nm excitation filter and 509 nm emission filter. Data was normalized to the DMSO treated for negative and Tomatine treated wells for positive control. REFERENCES: Inglese J, Shamu CE and Guy RK, Reporting data from high throughput screening of small molecule libraries, Nature Chemical Biology, 2007, 3(8): 438-441. doi.org/10.1038/nchembio0807-438. Yasgar A, Shinn P, Jadhav A, Auld DS, Michael S, Zheng W, Austin CP, Inglese J and Simeonov A, Compound Management for Quantitative High-Throughput Screening. J. Assoc. Lab. Auto., 2008, 13: 79-89. doi: 10.1016/j.jala.2007.12.004.
# Potency means the concentration at half of the fitted maximal effect.
Structure (SMILES),"activity change, negative = inhibition [%]",outcome,Potency
Cc1nc2c(-c3ccccc3)c(C)nn2c(C)c1CCC(=O)NCCc1ccccc1,5.93,–,–
Cn1c(SCC(=O)N2CCCc3ccccc32)ncc(C(=O)Nc2ccc(F)cc2)c1=O,-22.2,–,–
CCOC(=O)c1c(NC(=O)c2cc(CC)on2)sc(C(C)=O)c1C,–,inactive,–
COc1ccc(CCNCc2c(C(=O)O)c(C)n(Cc3cccc(C)c3)c2C)cc1OC,–,inactive,–
COc1cc(Nc2nc(-c3ccc(OC)c(OC)c3)nc3ccccc23)cc(OC)c1,–,–,10 µM (active)
CO[C@H]1O[C@@H]2O[C@@]3(C)CC[C@@H]4[C@@H](C)CC[C@@H]([C@H]1C)[C@@]24OO3,-30.6,–,–
O=C(CC1Oc2ccc(Cl)cc2NC1=O)NCc1ccccc1 (stereo not given),-7.3,–,–
O=C(CC1C(=O)N(c2ccccc2)C(=O)N1CCc1cccs1)Nc1ccc(F)cc1 (stereo not given),0.418,–,–
CCc1cccc(NC(=O)CN(c2ccc(C)c(C)c2)S(=O)(=O)c2ccsc2C(=O)OC)c1,1.97,–,–
Cc1ccc(C)c(N2CCN(C(=O)CCc3c(C)nc4c(c3C)c(=O)n(C)c(=O)n4C)CC2)c1,–,inactive,–
COc1ccc(C(=O)CSc2c(C(C)C)cnc3c2c(=O)n(C)c(=O)n3C)cc1,2.29,–,–
Cc1ccc(-n2ncc3c(NCCCn4ccnc4)ncnc32)cc1Cl,-4.11,–,–
COc1ccc(C2=CC(c3ccccc3Cl)n3nc(-c4ccc(Cl)cc4)nc3N2)cc1 (stereo not given),5.11,–,–
Cc1cccc(NC(=O)c2cc3c(C)nn(-c4ccccc4)c3s2)c1,-4.51,–,–
Cc1ccc(-n2c(SCC(=O)Nc3cccc(F)c3)nc3c(oc4ccccc43)c2=O)cc1C,–,inactive,–
COc1cccc(Nc2nc3ccccc3c3nncn23)c1,-7.17,–,–
CCCCCn1c(=O)[nH]c2cc(C(=O)Nc3cc(C)cc(C)c3)ccc2c1=O,–,inactive,–
Cc1ccc(NC(=O)c2oc3ccc(S(=O)(=O)N4CCCCC4)cc3c2C)cc1Cl,-11.1,–,–
CCc1ccc(NC(=O)CSc2nc3c([nH]c4ccccc43)c(=O)n2-c2cccc(OC)c2)cc1,-0.478,–,–
O=C(Nc1c(-c2ccc(F)cc2)nc2ccccn12)c1cccc(F)c1,–,inactive,–
Cc1c(NC(=O)c2cc(=O)c3ccccc3o2)c(=O)n(-c2ccccc2)n1C,0.58,–,–
COC(=O)c1cc(NC(=O)c2sc3ccccc3c2Cl)cc(C(=O)OC)c1,–,inactive,–
COc1ccc(-c2cn3c(C)c(C(=O)Nc4cc(C)cc(C)c4)sc3n2)cc1,–,–,8.91 µM (active)

Structure (SMILES),"activity change, negative = inhibition [%]",outcome,Potency
CCCCN(C)S(=O)(=O)c1ccc(C(=O)Nc2sc3c(c2C(N)=O)CC(C)(C)NC3(C)C)cc1,-2.75,–,–
COc1ccc2oc(=O)c(-c3cn4c(n3)sc3cc(OC)ccc34)cc2c1,-7.31,–,–
O=C(CCC(=O)N1CC2CCCN2c2ccccc21)NCc1ccccc1Cl (stereo not given),-7.58,–,–
COc1cc(C=CC(=O)O)ccc1O,0.771,–,–
CCc1nc2nc(C)cc(Nc3ccc(F)c(Cl)c3)n2n1,27.4,–,–
CNc1ccc(-c2nc(-c3ccco3)no2)cc1[N+](=O)[O-],-0.24,–,–
O=C(Cn1nc(Cc2cccnc2)c2ccccc2c1=O)N1CCN(c2ccccc2F)CC1,-1.53,–,–
O=C(c1ccc(C(F)(F)F)cc1)N1CCC(c2nc(-c3ccc(S(=O)(=O)N4CCCC4)cc3)no2)CC1,8.1,–,–
COc1ccc2c(CNCCc3ccccc3C)c(C(=O)O)n(Cc3ccccc3C)c2c1,1.4,–,–
CC(C)(C)C1CCc2c(sc(NC(=O)c3ccccc3F)c2C(=O)N2CCCCC2)C1 (stereo not given),6.61,–,–
COc1ccc2c(c1)CCc1c(C(=O)Nc3cc(C)ccc3O)noc1-2,–,inactive,–
COc1cc(NC(=O)c2nn(-c3ccc(C)cc3)c(=O)c3c2c2ccccc2n3C)cc(OC)c1OC,–,inactive,–
CCc1ccc(S(=O)(=O)c2nnn3c2nc(N2CCN(CC)CC2)c2sccc23)cc1,–,inactive,–
CCN1C(=O)c2ccccc2S(=O)c2ccc(C(=O)NCc3ccc(F)cc3)cc21 (stereo not given),4.34,–,–
CC(=O)c1ccc(N2CCN(c3nc4c(S(=O)(=O)c5ccccc5)nnn4c4ccc(Cl)cc34)CC2)cc1,-7.59,–,–
C[C@]12CCC3=C4CCC(=O)C=C4CC[C@@H]3[C@H]1CC[C@@]2(O)CC#N,-2.71,–,–
CCOC(=O)c1ccccc1NC(=O)c1sc2nc(-c3ccc(F)cc3)cn2c1C,12,–,–
O=C(CSc1cn(CC(=O)N2CCOCC2)c2ccccc12)Nc1ccccc1,0.574,–,–
COc1cc2nc(SCC(=O)Nc3ccccc3F)n3nc(-c4ccccc4)nc3c2cc1OC,–,inactive,–
CC=CCC=CCCC(=O)[C@H]1O[C@@H]1C(N)=O,-0.0997,–,–
CCC(=O)N1CCc2cc(Br)cc(S(=O)(=O)Nc3ccc(C)cc3C)c21,-6.08,–,–
CC(C(C)N1CC(=O)NC(=O)C1)N1CC(=O)NC(=O)C1 (stereo not given),4,–,–

# — PubChem BioAssay AID1963576 (National Center for Advancing Translational Sciences (NCATS), 2024)
